Results taken from PubChem BioAssay (EPA / NIEHS).
Values joined by “and” are separate entries in the source; they are usually repeats but may differ in a detail not shown here. Equal entries are not always repeated. Results filed as inconclusive are left out. A structure can be active in one record and inactive in another. Active and inactive are the calls of the source. Rule for the calls, unless noted: active = hit-call score of the fitted dose curve at least 0.9, where 1 is the maximum; inactive = score below 0.9.

What was measured:
[1] = target: Nuclear respiratory factor 1 (Homo sapiens) (UniProt Q16656); experiment: ATG_NRF1_CIS: Attagene CIS-FACTORIAL HepG2 Assay for human Nuclear Respiratory Factor 1 (NRF1) Orphan Gene (AID 2282987); conditions: HepG2 NRF1 cis-element reporter, Attagene multiplex; actives raise or lower the signal
Sequence of Nuclear respiratory factor 1 (Homo sapiens) (Q16656 whole entry, looked up, the tested form may be a part): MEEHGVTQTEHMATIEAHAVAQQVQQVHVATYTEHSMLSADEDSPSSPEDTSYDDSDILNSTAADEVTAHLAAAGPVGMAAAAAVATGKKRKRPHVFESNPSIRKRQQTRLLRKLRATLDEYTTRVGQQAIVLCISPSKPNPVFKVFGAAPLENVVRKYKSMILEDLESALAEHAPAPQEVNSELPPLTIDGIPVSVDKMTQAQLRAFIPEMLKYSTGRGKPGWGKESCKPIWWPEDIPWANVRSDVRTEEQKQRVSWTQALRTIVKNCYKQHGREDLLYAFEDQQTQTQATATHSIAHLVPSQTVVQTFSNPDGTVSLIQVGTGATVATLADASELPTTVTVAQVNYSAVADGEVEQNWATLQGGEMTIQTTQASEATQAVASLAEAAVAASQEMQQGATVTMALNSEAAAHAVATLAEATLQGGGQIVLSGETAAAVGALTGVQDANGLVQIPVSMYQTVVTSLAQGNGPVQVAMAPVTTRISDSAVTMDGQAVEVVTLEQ
In short: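 Cells (HepG2, transient MRTU transfection) are exposed to compound for 24 h, then RNA isolated and reporter mRNA amplified and fluorescently labelled. Fragments are separated by capillary electrophoresis; signal change is fitted bidirectionally relative to DMSO.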

[2] = ATG_NFI_CIS: Attagene CIS-FACTORIAL HepG2 Assay for human Nuclear Factor I (NFI) (AID 2282989); conditions: HepG2 cis-regulatory reporter, NFI response element transcription; actives raise or lower the signal
In short: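 Cells: human liver HepG2, transiently transfected with promoter-regulated reporter transcription units. Exposure 24 h. Detection: fluorescent RT-PCR products separated by capillary electrophoresis, normalised to DMSO negative control.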

[3] = ATG_NF_kB_CIS: Attagene CIS-FACTORIAL HepG2 Assay for human Nuclear Factor Kappa B (NF-kB) (AID 2282991); conditions: HepG2 Attagene cis-factorial NF-kB reporter mRNA; actives raise or lower the signal
In short: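 Measures mRNA induction of an NF-kB-responsive cis-element reporter in HepG2 cells transfected with multiple reporter units, sampled 24 h post-dosing; quantified by fluorescence after RT-PCR and capillary electrophoresis, fitted for activation or inhibition against DMSO.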

[4] = ATG_NRF2_ARE_CIS: Attagene CIS-FACTORIAL HepG2 Assay for human Nuclear Factor Erythroid 2 Related Factor 2 (NFR2) response to Antioxidant Response Elements (ARE) (AID 2282992); conditions: HepG2 Attagene ARE/NRF2 reporter, transcription factor activity; actives raise or lower the signal;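 for AC50: reporter mRNA level measured by RT-PCR and capillary electrophoresis fluorescence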
In short: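 Transient MRTU transfection of HepG2; 24 h compound exposure; TriZol RNA, RT with oligo(dT), PCR, 6-FAM primer extension, HpaI cut, CE. Bidirectional fit vs DMSO.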

[5] = ATG_Oct_MLP_CIS: Attagene CIS-FACTORIAL HepG2 Assay for human Octamer-Binding Transcription Factor (Oct) (AID 2282993); conditions: HepG2 Attagene cis-factorial Oct reporter, mRNA; actives raise or lower the signal
In short: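 HepG2, transient MRTU transfection, cis promoter elements; 24 h dosing; RT-PCR/CE fluorescence read-out of reporter mRNA; fit both directions vs DMSO.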

[6] = target: Cellular tumor antigen p53 (Homo sapiens) (UniProt P04637); experiment: ATG_p53_CIS: Attagene CIS-FACTORIAL HepG2 Assay for human p53 Transcription Factor (AID 2282994); conditions: HepG2 p53 cis-element reporter, Attagene mRNA; actives raise or lower the signal
Sequence of Cellular tumor antigen p53 (Homo sapiens) (P04637 whole entry, looked up): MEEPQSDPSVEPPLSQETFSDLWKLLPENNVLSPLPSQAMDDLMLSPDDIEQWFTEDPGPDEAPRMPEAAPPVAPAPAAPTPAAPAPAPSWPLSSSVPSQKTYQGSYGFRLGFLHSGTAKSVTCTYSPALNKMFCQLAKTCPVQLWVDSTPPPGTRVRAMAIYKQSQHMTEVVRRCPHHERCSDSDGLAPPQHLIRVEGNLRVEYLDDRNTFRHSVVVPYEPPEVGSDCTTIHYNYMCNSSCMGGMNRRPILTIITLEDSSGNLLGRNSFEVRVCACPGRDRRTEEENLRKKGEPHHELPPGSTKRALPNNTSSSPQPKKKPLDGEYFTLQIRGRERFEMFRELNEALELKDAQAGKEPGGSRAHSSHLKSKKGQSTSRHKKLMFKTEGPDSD
In short: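 HepG2, transient MRTU transfection (cis promoter elements, endogenous TFs); 24 h dosing; RNA isolation, RT-PCR, 6-FAM primer extension, HpaI digest, CE fluorescence; bidirectional fit vs DMSO.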

[7] = target: Peroxisome proliferator-activated receptor gamma (Homo sapiens) (UniProt P37231); experiment: ATG_PPARg_TRANS: Attagene TRANS-FACTORIAL HepG2 Assay for human Peroxisome Proliferator-activated Receptor-gamma (PPARg) (AID 2283007; active = hit-call score of the fitted dose curve at least 0.9, where 1 is the maximum)
Sequence of Peroxisome proliferator-activated receptor gamma (Homo sapiens) (P37231 whole entry, looked up, the tested form may be a part): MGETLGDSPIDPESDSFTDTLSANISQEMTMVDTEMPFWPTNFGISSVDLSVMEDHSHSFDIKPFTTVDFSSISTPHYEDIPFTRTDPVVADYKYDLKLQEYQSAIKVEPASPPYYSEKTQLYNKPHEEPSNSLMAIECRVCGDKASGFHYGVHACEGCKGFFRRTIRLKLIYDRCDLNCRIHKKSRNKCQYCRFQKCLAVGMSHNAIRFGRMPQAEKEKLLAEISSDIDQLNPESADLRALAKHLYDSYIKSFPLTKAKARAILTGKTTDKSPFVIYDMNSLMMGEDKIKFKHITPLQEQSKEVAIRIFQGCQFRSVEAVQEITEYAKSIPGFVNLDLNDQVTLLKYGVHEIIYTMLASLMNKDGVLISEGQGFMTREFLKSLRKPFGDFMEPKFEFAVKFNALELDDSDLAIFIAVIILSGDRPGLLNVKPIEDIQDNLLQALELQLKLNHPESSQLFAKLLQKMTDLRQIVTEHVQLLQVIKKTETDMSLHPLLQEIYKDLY
In short: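 Gain-of-signal endpoint relative to DMSO, derived from reporter mRNA levels quantified by RT-PCR and capillary electrophoresis. Cells were HepG2 transiently expressing a chimeric NR-Gal4 construct with GAL4-UAS reporters, exposed to chemicals for 24 h.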

[8] = target: Nuclear receptor subfamily 1 group I member 2 (Homo sapiens) (UniProt O75469); experiment: ATG_PXR_TRANS: Attagene TRANS-FACTORIAL HepG2 Assay for human Pregnane X Receptor (PXR) (AID 2283008; active = hit-call score of the fitted dose curve at least 0.9, where 1 is the maximum)
Sequence of Nuclear receptor subfamily 1 group I member 2 (Homo sapiens) (O75469 whole entry, looked up, the tested form may be a part): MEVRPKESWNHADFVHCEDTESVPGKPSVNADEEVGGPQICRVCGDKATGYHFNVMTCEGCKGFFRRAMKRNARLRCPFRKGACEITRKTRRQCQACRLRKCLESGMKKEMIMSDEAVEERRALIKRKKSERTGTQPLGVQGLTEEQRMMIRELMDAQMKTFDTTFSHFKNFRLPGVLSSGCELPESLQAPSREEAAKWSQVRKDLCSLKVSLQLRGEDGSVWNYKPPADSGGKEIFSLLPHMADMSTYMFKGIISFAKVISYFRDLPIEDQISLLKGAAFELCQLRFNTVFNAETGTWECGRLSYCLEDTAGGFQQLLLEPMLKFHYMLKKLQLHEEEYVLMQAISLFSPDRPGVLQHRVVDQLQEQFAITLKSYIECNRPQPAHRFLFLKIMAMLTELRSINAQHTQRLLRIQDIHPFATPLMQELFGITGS
In short: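 Read-out is fluorescence of labelled reporter cDNA fragments separated by capillary electrophoresis after RT-PCR and HpaI digestion. Source: HepG2 cells carrying PXR-GAL4/UAS reporter constructs, treated 24 h; activity fitted upward relative to DMSO.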

[9] = target: human RAR-related Orphan Receptor beta (RORb), RORB (gene 6096) (UniProt Q92753); experiment: ATG_RORb_TRANS: Attagene TRANS-FACTORIAL HepG2 Assay for human RAR-related Orphan Receptor beta (RORb) (AID 2283010; active = hit-call score of the fitted dose curve at least 0.9, where 1 is the maximum)
Sequence of human RAR-related Orphan Receptor beta (RORb), RORB (gene 6096) (Q92753 whole entry, looked up, the tested form may be a part): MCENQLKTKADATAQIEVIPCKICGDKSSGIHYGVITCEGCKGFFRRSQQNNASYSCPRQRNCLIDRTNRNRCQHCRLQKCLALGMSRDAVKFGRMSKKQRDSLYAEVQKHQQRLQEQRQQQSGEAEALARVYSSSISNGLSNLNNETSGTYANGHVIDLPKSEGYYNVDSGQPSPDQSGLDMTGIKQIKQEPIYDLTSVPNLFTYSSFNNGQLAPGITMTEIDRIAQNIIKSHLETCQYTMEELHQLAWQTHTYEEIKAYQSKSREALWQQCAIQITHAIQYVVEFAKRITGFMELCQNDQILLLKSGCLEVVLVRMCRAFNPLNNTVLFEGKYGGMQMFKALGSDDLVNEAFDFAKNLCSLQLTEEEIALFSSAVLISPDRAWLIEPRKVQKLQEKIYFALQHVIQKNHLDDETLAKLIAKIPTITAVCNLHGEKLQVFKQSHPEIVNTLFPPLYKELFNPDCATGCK
In short: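 HepG2 cells transiently transfected with GAL4-UAS reporter units expressing chimeric NR-Gal4 protein; reporter mRNA measured 24 h after dosing by RT-PCR, 6-FAM labelling and capillary electrophoresis. Gain-of-signal fitted relative to DMSO baseline.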

[10] = target: Myc proto-oncogene protein (Homo sapiens) (UniProt P01106); experiment: ATG_Myc_CIS: Attagene CIS-FACTORIAL HepG2 Assay for human Myelocytomatosis (Myc) Proto-Oncogene Transcription Factor (AID 2282990); conditions: HepG2, Attagene cis-reporter transcription factor activity; actives raise or lower the signal
Sequence of Myc proto-oncogene protein (Homo sapiens) (P01106 whole entry, looked up, the tested form may be a part): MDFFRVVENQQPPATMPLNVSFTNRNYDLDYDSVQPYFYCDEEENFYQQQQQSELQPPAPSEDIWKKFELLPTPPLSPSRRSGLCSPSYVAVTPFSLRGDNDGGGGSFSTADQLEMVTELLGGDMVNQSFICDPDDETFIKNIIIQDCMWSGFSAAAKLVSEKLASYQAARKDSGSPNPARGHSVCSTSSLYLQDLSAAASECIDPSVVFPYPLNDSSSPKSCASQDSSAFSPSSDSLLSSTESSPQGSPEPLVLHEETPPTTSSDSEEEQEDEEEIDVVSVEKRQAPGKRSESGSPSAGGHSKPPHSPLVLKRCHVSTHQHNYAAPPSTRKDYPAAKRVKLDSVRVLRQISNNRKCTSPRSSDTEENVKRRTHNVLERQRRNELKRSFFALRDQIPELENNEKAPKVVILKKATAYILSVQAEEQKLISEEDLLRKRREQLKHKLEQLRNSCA
In short: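 After 24 h chemical treatment of HepG2 cells carrying multiplexed cis-regulated reporter constructs, reporter transcripts quantified by RT-PCR and capillary electrophoresis of fluorescent fragments. Gain or loss fitted against DMSO baseline.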

[11] = BSK_3C_TissueFactor: BioMAP Diversity Plus: 3C Assay for Tissue Factor Biomarker Activity (AID 2282997); conditions: BioMAP 3C HUVEC, tissue factor biomarker readout; actives raise or lower the signal
In short: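 Human vascular primary cells (umbilical vein endothelium) received test chemical; Tissue Factor was determined by ELISA at 24 h, and both gain and loss of signal versus DMSO were fitted.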

[12] = BSK_3C_uPAR: BioMAP Diversity Plus: 3C Assay for Urokinase-type plasminogen activator receptor (uPAR) Biomarker Activity (AID 2282998); conditions: BioMAP 3C HUVEC, uPAR biomarker ELISA; actives raise or lower the signal
In short: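 A multiplexed primary-cell system built on human umbilical vein endothelium was used, with chemical present for 24 h before reading. Cell-surface uPAR was detected by ELISA; signal change in either direction counted against DMSO.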

[13] = BSK_4H_Eotaxin3: BioMAP Diversity Plus: 4H Assay for Eotaxin 3 Biomarker Activity (AID 2283000); conditions: primary human endothelial cells (HUVEC); actives raise or lower the signal
In short: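 Readout is Eotaxin-3 (CCL26) level by ELISA in primary human umbilical vein endothelial cells harvested 24 h after chemical exposure; activity fitted in both directions against DMSO control.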

[14] = target: human Peroxisome Proliferator-activated Receptor alpha (PPARa), PPARA (gene 5465) (UniProt Q07869); experiment: ATG_PPARa_TRANS: Attagene TRANS-FACTORIAL HepG2 Assay for human Peroxisome Proliferator-activated Receptor alpha (PPARa) (AID 2283001; active = hit-call score of the fitted dose curve at least 0.9, where 1 is the maximum)
Sequence of human Peroxisome Proliferator-activated Receptor alpha (PPARa), PPARA (gene 5465) (Q07869 whole entry, looked up, the tested form may be a part): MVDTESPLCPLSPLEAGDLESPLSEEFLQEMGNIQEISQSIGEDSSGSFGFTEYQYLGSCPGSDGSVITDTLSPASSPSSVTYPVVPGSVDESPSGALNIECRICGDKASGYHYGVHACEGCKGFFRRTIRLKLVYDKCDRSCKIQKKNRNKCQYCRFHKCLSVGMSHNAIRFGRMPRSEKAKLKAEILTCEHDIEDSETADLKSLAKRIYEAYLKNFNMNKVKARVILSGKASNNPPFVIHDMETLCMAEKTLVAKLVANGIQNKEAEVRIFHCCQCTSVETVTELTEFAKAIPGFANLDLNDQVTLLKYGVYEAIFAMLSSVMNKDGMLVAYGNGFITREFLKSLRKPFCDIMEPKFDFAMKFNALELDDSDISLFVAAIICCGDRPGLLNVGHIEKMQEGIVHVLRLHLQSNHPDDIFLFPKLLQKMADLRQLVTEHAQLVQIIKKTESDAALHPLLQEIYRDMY
In short: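 Read-out is fluorescence of reporter cDNA fragments resolved by capillary electrophoresis after RT-PCR. Human HepG2 liver cells carried transfected PPARa-Gal4 chimera and GAL4-UAS reporter units, treated 24 h; activity scored as increase over DMSO.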

[15] = read-out: Intercellular Adhesion Molecule 1 (ICAM1), ICAM1 (gene 3383); experiment: BSK_3C_ICAM1: BioMAP Diversity Plus: 3C Assay for Intercellular Adhesion Molecule 1 (ICAM1) Biomarker Activity (AID 2283003); conditions: primary human endothelial cells (HUVEC); actives raise or lower the signal
In short: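 HUVEC primary cells stimulated under 3C conditions; ICAM1 measured by ELISA 24 h after compound dosing. Curves fitted bidirectionally against the DMSO baseline. Overt cytotoxicity checked by SRB staining of parallel cultures.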

[16] = BSK_3C_Proliferation: Cell Proliferation Assessment in the BioMAP Diversity Plus: 3C Assay (AID 2283006); conditions: primary human endothelial cells (HUVEC);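 for AC50: potency may reflect either rise or fall in cell number versus DMSO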
In short: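 Subconfluent HUVEC (3C system) cultured with chemical; relative cell number read at 48 h by sulforhodamine B total-protein staining (0.1% SRB after 10% TCA fixation, 560 nm). Bidirectional fit relative to DMSO.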

[17] = target: human Peroxisome Proliferator-activated Receptor delta (PPARd), PPARD (gene 5467) (UniProt Q03181); experiment: ATG_PPARd_TRANS: Attagene TRANS-FACTORIAL HepG2 Assay for human Peroxisome Proliferator-activated Receptor delta (PPARd) (AID 2283002; active = hit-call score of the fitted dose curve at least 0.9, where 1 is the maximum)
Sequence of human Peroxisome Proliferator-activated Receptor delta (PPARd), PPARD (gene 5467) (Q03181 whole entry, looked up, the tested form may be a part): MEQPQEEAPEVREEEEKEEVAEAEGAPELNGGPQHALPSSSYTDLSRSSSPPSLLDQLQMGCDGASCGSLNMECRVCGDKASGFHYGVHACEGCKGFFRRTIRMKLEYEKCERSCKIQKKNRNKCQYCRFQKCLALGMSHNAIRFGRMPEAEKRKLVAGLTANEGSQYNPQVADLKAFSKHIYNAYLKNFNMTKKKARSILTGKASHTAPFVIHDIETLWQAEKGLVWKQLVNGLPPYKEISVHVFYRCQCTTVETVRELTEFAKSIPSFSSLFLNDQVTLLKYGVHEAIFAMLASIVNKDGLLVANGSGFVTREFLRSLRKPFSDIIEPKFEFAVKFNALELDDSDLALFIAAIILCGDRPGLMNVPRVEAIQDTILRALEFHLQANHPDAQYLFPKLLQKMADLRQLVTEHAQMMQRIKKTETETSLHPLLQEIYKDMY
In short: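 Read-out is induced reporter mRNA, quantified by RT-PCR with fluorescent labelling and capillary electrophoresis after 24 h dosing. Cells are HepG2 transiently carrying multiple GAL4-UAS reporter units driven by exogenous NR-GAL4 chimeras; DMSO serves as baseline.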

[18] = BSK_3C_VCAM1: BioMAP Diversity Plus: 3C Assay for Vascular cell adhesion molecule 1 (VCAM1) Biomarker Activity (AID 2282999); conditions: BioMAP 3C HUVEC, VCAM1 ELISA, cytokine-stimulated; actives raise or lower the signal
In short: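 Endothelial cells from human umbilical vein are treated with test chemical. At 24 h, VCAM-1 is measured by ELISA, and responses in either direction are fitted relative to DMSO.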

[19] = target: human Retinoic Acid Receptor gamma (RARg), RARG (gene 5916) (UniProt P13631); experiment: ATG_RARg_TRANS: Attagene TRANS-FACTORIAL HepG2 Assay for human Retinoic Acid Receptor gamma (RARg) (AID 2283009; active = hit-call score of the fitted dose curve at least 0.9, where 1 is the maximum)
Sequence of human Retinoic Acid Receptor gamma (RARg), RARG (gene 5916) (P13631 whole entry, looked up, the tested form may be a part): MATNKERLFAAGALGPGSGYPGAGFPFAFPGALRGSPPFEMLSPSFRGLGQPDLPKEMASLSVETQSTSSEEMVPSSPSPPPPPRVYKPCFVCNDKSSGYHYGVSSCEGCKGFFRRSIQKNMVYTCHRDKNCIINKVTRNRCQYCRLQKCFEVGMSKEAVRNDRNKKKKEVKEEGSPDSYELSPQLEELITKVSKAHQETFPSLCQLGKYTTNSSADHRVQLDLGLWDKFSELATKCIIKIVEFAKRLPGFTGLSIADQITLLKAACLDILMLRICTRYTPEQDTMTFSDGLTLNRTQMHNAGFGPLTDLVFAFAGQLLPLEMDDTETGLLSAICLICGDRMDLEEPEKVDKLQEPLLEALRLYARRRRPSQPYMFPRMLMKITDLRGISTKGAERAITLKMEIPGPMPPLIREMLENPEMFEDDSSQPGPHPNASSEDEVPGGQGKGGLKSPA
In short: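 HepG2 transiently transfected with GAL4-UAS reporter units and chimeric NR-Gal4 constructs; 24 h compound exposure. Reporter mRNA quantified by RT-PCR, FAM labeling, HpaI digestion and capillary electrophoresis; gain-of-signal versus DMSO.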

[20] = target: Retinoic acid receptor alpha (Homo sapiens) (UniProt P10276); experiment: ATG_RARa_TRANS: Attagene TRANS-FACTORIAL HepG2 Assay for human Retinoic Acid Receptor alpha (RARa) (AID 2283005; active = hit-call score of the fitted dose curve at least 0.9, where 1 is the maximum)
Sequence of Retinoic acid receptor alpha (Homo sapiens) (P10276 whole entry, looked up, the tested form may be a part): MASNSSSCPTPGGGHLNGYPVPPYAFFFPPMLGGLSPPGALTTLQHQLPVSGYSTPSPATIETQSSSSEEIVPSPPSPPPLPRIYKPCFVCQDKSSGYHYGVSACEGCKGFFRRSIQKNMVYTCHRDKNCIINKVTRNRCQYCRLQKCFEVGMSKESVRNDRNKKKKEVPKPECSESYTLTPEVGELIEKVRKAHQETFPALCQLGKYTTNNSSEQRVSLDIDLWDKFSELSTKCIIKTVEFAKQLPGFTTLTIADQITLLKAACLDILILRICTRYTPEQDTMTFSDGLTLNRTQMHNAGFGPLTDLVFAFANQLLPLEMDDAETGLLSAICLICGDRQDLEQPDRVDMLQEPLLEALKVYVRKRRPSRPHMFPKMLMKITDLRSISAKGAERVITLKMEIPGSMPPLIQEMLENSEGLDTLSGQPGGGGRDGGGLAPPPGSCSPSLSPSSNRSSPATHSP
In short: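 Reporter transcripts, measured by RT-PCR with fluorescent labeling and capillary electrophoresis after 24 h dosing, reflect activity of an exogenous human RARa–GAL4 fusion in transiently transfected HepG2. Fitted for increase relative to DMSO.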

Measured: AC50

CC(C)CCOC(=O)CC(C)C
inactive: [1] | [2] | [3] | [4] | [5] | [6] | [7] | [8] | [9]

C=COCC1CCC(COC=C)CC1 (stereo unspecified)
inactive: [1] | [10] | [5] | [6] | [8] | [9]

Cc1ccc(C(C)(C)O)cc1
inactive: [2] | [10] | [3] | [4] | [5] | [6] | [8] | [9]

CC(=O)OCC=C(C)CCC=C(C)CCC=C(C)C
active: [1] 154 µM | [7] 18.9 µM | [8] 15.7 µM
not listed: [2] | [4] | [6] | [17] | [18] | [19] | [20]
inactive: all other assays above

CC1=CCC(=C(C)C)CC1
active: [4] 32 µM | [8] 6.82 µM
inactive: [1] | [10] | [5] | [6] | [7]

CC(C)=CCCC(C)=CC(=O)O
active: [7] 57.3 µM
inactive: [1] | [10] | [3] | [5] | [6] | [14] | [8]

CC1(C)CC(=O)CC(C)(C)N1
inactive: [1] | [3] | [4] | [5] | [6] | [17]

C=CC(C)CCCC(C)(C)O (stereo unspecified)
inactive: [2] | [10] | [3] | [4] | [5] | [6] | [17]

CCCCCCC(C)O (stereo unspecified)
inactive: [1] | [4] | [6] | [14] | [17] | [7] | [8]

NCCN1CCNCC1
inactive: [2] | [10] | [3] | [4] | [5] | [6] | [17] | [7] | [8] | [19] | [9]

CNC(=C[N+](=O)[O-])NCCSCc1ccc(CN(C)C)o1
inactive: [1] | [3] | [4] | [5] | [6] | [17] | [19] | [9]

CCCCCCCCSCc1cc(C)c(O)c(CSCCCCCCCC)c1
inactive: [2] | [10] | [3] | [4] | [5] | [6] | [14] | [17] | [7] | [9]

CC(=O)CCC=C(C)CCC=C(C)C
inactive: [2] | [10] | [3] | [5] | [6] | [11] | [12] | [14] | [15] | [16]
active: [4] 53 µM | [13] 31.5 µM

[O-]/[N+](=N\O)c1ccccc1
inactive: [1] | [10] | [5] | [6] | [14] | [17] | [8]
active: [7] 16.6 µM

Cc1ccncc1
inactive: [1] | [4] | [5] | [6] | [8]

C=C1CC[C@H]2O[C@]2(C)CC[C@@H]2[C@@H]1CC2(C)C
inactive: [2] | [10] | [3] | [4] | [5] | [6] | [17] | [7] | [8] | [9]

O=C1OC2(c3ccc(O)cc3Oc3cc(O)ccc32)c2ccccc21
active: [16] 20 µM | [8] 0.896 µM
not listed: [2] | [3] | [6] | [18] | [19] | [20]
inactive: all other assays above

CCOC(=O)CC1(C)OCC(C)O1 (stereo unspecified)
inactive: [2] | [10] | [3] | [4] | [5] | [6] | [8] | [19]

CCCO
inactive: [2] | [10] | [3] | [4] | [5] | [6] | [20] | [19]

NC(=O)NC(N)=O
inactive: [1] | [10] | [5] | [6] | [17] | [8] | [19]
